Shown are actives, neighbours in structure and some others; about 4.8% of the full set was active somewhere.
USP1 inh = inhibitors of human USP1/UAF1 deubiquitinase | O94782 | 390,000 tested, 0.23% active | recombinant USP1/UAF1, Ub-Rhodamine cleavage fluorescence | Potency, µM (titrated, usually from 57.1 µM), hits mostly inhibitors; note: nearly all actives have a fitted effect of over 60% in size
Target sequence (O94782 whole entry, looked up): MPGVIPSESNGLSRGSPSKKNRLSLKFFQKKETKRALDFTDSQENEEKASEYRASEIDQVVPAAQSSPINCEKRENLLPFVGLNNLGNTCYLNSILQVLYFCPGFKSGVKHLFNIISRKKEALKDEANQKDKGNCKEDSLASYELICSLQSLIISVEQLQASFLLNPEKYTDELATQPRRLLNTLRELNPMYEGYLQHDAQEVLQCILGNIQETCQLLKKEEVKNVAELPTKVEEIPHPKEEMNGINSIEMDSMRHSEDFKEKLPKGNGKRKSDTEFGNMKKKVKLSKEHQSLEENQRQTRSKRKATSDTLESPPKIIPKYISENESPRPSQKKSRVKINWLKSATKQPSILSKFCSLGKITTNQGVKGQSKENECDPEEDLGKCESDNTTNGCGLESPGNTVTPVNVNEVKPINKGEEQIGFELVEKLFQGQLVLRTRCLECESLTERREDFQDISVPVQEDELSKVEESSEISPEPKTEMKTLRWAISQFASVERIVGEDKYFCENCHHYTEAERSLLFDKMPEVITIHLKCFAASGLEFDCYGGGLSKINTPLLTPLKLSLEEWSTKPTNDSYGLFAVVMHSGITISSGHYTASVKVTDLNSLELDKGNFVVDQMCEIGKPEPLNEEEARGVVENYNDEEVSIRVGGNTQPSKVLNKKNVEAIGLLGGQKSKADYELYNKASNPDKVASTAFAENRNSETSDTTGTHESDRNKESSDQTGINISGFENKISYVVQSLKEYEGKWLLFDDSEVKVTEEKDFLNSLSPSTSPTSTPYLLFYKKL
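USP1/UAF1 complex at 1 nM was preincubated with compound for 15 min at room temperature, then Ub-Rho substrate (150nM final) was added. Fluorescence (480/540 nm) was read kinetically, 6 reads every 60 seconds.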
ATXN viability = reduces viability in counter-screen for ATXN expression inhibitors; 400,000 tested, 0.49% active; Potency, µM (highest dose often 56.7 µM), usual class: cytotoxic; S2 cells (HEK-293 line with an ATXN2-luciferase reporter) viability, CellTiter-Fluor protease fluorescence, 24 h; note: nearly all actives have a fitted effect of over 40% in size
IL-1B inflam inh = blocks inflammasome-driven IL-1 beta release; 360,000 tested, 4.7% active; THP-1 LPS/ATP IL-1B secretion, AlphaLISA, 16 h; stronger effect = lower value; activity change, % at 57.5 µM; in the data active = activity change below about -50%; inconclusive = mostly about -30% to -49%
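Secreted IL-1B measured by AlphaLISA bead assay after 16 h compound exposure of THP-1 cells; compounds (final up to 57.5 uM) added 1 h before LPS (250 ng/mL) and ATP (1.25 mM) stimulation; lower signal means less secretion.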
USP2a inh = USP2a (human) protease inhibition | O75604 | USP2 core, Ub-CHOP2 coupled fluorogenic reporter, 485/531 | Potency, µM (titrated, usually from 38.3 µM), actives largely listed as inhibitors | 330,000 tested, 0.01% active | AID 463254
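Deubiquitinase activity read as fluorescence (485/531 nm) after Ub-CHOP2 cleavage activates the enterokinase reporter on its substrate; USP2 core 10nM, Ub-CHOP2 and substrate 25nM each, 30min compound preincubation then 60min RT; data normalized to NEM, curves fitted.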
ATXN2 expr inh = ATXN2 expression inhibition. HEK-293 ATXN2-luciferase reporter, luminescence, 24 h. 360,000 tested, 0.72% active. Potency, µM (top dose mostly 57 µM), actives largely listed as inhibitors; note: nearly all actives have a fitted effect of over 55% in size
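qHTS (up to 57 uM final) was run with 24 h compound exposure of reporter cells at 37 °C. Each well was multiplexed: SteadyGlo luminescence measured ATXN2-luciferase expression after a fluorogenic Gly-Phe-AFC viability readout (25 uM final).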
A number is an active result; – = inactive; ? = inconclusive; · = no result shown; [ ] = another dose, or the depositor's remark. Unless noted, calls come from the whole dose curve; as a rule, active = well fitted curve in the direction sought with a large enough effect; inconclusive = small, poorly fitted or top-dose-only effect, or another doubt; inactive = no such curve, though single readings can be large; an effect the other way counts as inactive or inconclusive.

SMILES	USP1 inh	ATXN viability	IL-1B inflam inh	USP2a inh	ATXN2 expr inh
Cc1cccc(NC(=O)C2CC(O)CN2C(=O)Oc2ccccc2)c1 (centres undefined)	–	–	–	–	–
Cc1ccccc1NC(=O)COC(=O)/C=C/c1cccc(C(F)(F)F)c1	–	–	–	–	–
CN(C)CCCNC(=O)c1ccc(Cl)c(S(=O)(=O)N2CCCCCC2)c1	–	–	–	–	–
O=C(O)c1ccc(-c2ccc(/C=c3/sc4nc5ccccc5n4c3=O)o2)cc1Cl	28µM	–	–	–	–
CCc1ccc(CN(Cc2ccco2)c2cnc(S(C)(=O)=O)nc2C(=O)Nc2ccccc2Cl)cc1	–	–	·	·	–
O=C1CCCCC1Nc1ccc2ccccc2c1 (centres undefined)	–	–	-64	·	–
Clc1ccc(C2=CSC3=NCCN23)c(Cl)c1	–	–	-51	·	–
Oc1c(C2=NCCNC(C(F)(F)F)=C2)ccc2ccccc12	–	–	-109	–	–[11.3 µM]
COc1ccccc1NC(=O)CSc1nc2c(sc3ccccc32)c(=O)n1CCN(C)C	–	–	-80	–	–
CCOC(=O)C(c1ccccc1)C(Nc1ccc(F)cc1)c1ccccn1 (centres undefined)	–	–	–	–	·
O=C(NC1CCN(Cc2ccccc2)CC1)c1cc(S(=O)(=O)Nc2ccc(F)cc2)ccc1Cl	–	–	-68.5	–	–
O=C1NC2(CCCCC2)C(=O)N1CC(=O)N1CCc2ccccc21	–	–	–	–	–
COc1cccc(-c2ccc(O)c(CNCc3cccc4ccccc34)c2)n1	·	–	·	·	·
O=C(Nc1ccc(Cl)cc1)Nc1ccc(N2CCCC2)c(S(=O)(=O)Nc2ccccc2Cl)c1	–	–	-52	–	?
C=CCc1cccc(/C=N/NC(=O)CCC(=O)Nc2ccc(F)cc2)c1O	–	–	–	–	3.55µM
COc1ccc(Nc2nc(N)nc(CCl)n2)cc1	–	?	-60	–	·
Nc1nc2ccccc2n1CCOc1ccc(Cl)cc1	–	–	–	–	–
Cc1cc(C)cc(OCC(=O)Nc2ccc(Cl)c(-c3nc4ncccc4o3)c2)c1	–	–	·	·	?
CCOc1ccc(-c2cncc3nccn23)cc1	·	–	-52	·	–
COc1ccc(CNCCC2(Cc3ccccc3)CC(C)N(C)CC2C)cc1OC (centres undefined)	?	?	-61.5	–	?
CC(C)C[C@@H](CN1CCCC1CN1C(=S)NC[C@@H]1Cc1ccc(O)cc1)N1C[C@H](Cc2ccc(O)cc2)N(CCc2ccccc2)C1=S (some centres undefined)	–	28µM	–	·	?
COC(=O)C1=C(C(=O)OC)C(C(=O)OC)C(C(=O)OC)C(C(=O)OC)(C(=O)OC)C(C(=O)OC)=C1C(=O)OC (centres undefined)	–	34µM	-100	·	?
Cc1ccc2nc(/N=C(\N)NC(=O)NC3CCCCC3)nc(C)c2c1	–	28µM	-55	–	?
Cc1csc2c(N3CCN(C(=O)Nc4ccc(OC(F)(F)F)cc4)CC3)ncnc12	–	–	-70	–	–
COc1ccccc1-c1ccnc(-n2ncc(C(=O)NCc3cccc(C)n3)c2C)n1	·	–	·	·	·
SMILES	USP1 inh	ATXN viability	IL-1B inflam inh	USP2a inh	ATXN2 expr inh
CCOc1ccc(/C=C/C(=O)c2cc(Br)ccc(=O)c2O)cc1	?	·	?	–	–
CC(C)(C)c1ccc(C(=O)Nc2ccc(C(=O)N3CCOCC3)cc2)cc1	–	–	-85	–	–
Cc1ccc(S(=O)(=O)N2CCC(CN3C(=O)c4cccc5cccc(c45)C3=O)CC2)cc1	–	–	–	–	–
Cc1ccn2c(Nc3ccccc3C)c(-c3ccccn3)nc2c1	–	·	–	–	4µM
CN(C)CCN(C)Cc1ccccc1Sc1cccc2ccccc12	–	20µM	-105	–	25µM
CCOC(=O)N1CCC(NC(=O)c2ccc3c(c2)N(Cc2cc(C)ccc2C)C(=O)c2ccccc2S3=O)CC1 (centres undefined)	–	–	·	·	–
Brc1ccc(-c2csc(NNC3=NCCCCC3)n2)cc1	–	?	-53	–	–
N#C/C(=C\c1ccc(N2CCCCC2)o1)C(N)=O	?	–	–	?	–
COc1ccc(OC)c(-c2cc(Cl)c3c(c2)CC(CNC(=O)C(C)N2CCOCC2)O3)c1 (centres undefined)	·	–	·	·	·
Cc1cc(C(=O)NC2CCCN(Cc3ccc(Cl)cc3)C2)c(C)o1 (centres undefined)	–	–	–	–	–
CCOC(=O)c1cnc2ccc(OCC)cc2c1Nc1ccc(OCc2ccccc2Cl)cc1	–	–	·	·	–
COc1ccc2sc(-c3ccc(SC)cc3)c(/C=C/c3ccc(OC)c(OC)c3)c2c1	–	–	–	–	–
